Hits are enriched below; roughly 7.1% of the tested compounds scored in any of these assays.
Lassa entry = blocks Lassa virus binding or cell entry | Lassa virus pseudotyped entry inhibition, cell-based qHTS | 4.1% of 18,000 active | Potency, µM (doses to about 49.2 µM), for inactives: at the top dose activity change, negative = inhibition, most hits filed as inhibitors
Marburg entry = inhibitors of Marburg virus binding or entry into cells. Potency, µM (doses to about 49.2 µM), without a hit: at the highest dose activity change, negative = inhibition, hits mostly inhibitors. 6.5% of 18,000 active. AID 720532. Marburg virus pseudotype entry/binding inhibition, cell-based
An asterisk follows results filed as active; ? = inconclusive; / = no result given; ! = repeats disagree; [ ] = another dose, or the depositor's remark. Calls follow the shape of the full dose curve; tested in HEK293 cells. % is scaled to controls: 0 for no effect and ±100 for the full control effect; potency is read from the fitted curve at half-maximal effect.

SMILES | Lassa entry | Marburg entry
O=C1NCC2(CCN(CCc3ccccc3)CC2)O1 | -8.2% | -10.1%
COc1cc(/C=C/C(=O)N2CCCCC2=O)cc(OC)c1OC | 11.2µM* | 12.6µM*
OC(c1ccc2c(c1)CN(Cc1cccc3nccnc13)CCO2)C1CCCCC1 (configuration not stated) | -1.1% | -6.6%
O=C(/C=C/c1ccc(O)cc1)c1ccc(O)cc1O | 8.8% | 21.7%
CC(C)=CCCC(C)=CCON=C1C[C@@H](O)[C@@H](O)[C@@H]2[C@H]3C(=O)N(C[C@@H]4CCCO4)C(=O)[C@@H]3CC[C@@H]12 | 3.0%[8.59 µM] | -5.0%[8.59 µM]
COc1cc2c(cc1OC)[C@H](C)N(CC1C(=O)O[C@@H]3C[C@@]4(C)CCC[C@H](C)[C@@]45OC5[C@H]13)CC2 (some centres not stated) | -31.6% | 12.6µM*
COc1cc(OC)cc(-c2sc3ccccc3c(=O)c2I)c1 | ? | 17.8µM*
CCCCCC1=CC2=C(C(=O)OC)C(c3ccccc3)NC(=O)N2CC1 (configuration not stated) | -7.3%[8.59 µM] | 1.3%[8.59 µM]
CN1CCc2c(c3ccccc3n2Cc2ccccc2)C1 | ? | 17.8µM*
COc1cc2ncnc(Nc3cccc(Br)c3)c2cc1OC | -19.6% | 3.0%
CC(=O)OC[C@H]1O[C@@H](ON=C2C[C@@H](O)[C@@H](O)[C@@H]3[C@H]4C(=O)N(C5CCCCC5)C(=O)[C@@H]4CC[C@@H]23)[C@H](OC(C)=O)[C@@H](OC(C)=O)[C@H]1OC(C)=O | -0.6%[8.59 µM] | -25.3%[8.59 µM]
CC1(C)C(=O)C=C[C@@]2(C)C1C=C[C@@]1(C)C2CC[C@@]2(C)C(c3ccoc3)OC(=O)C3OC312 (some centres not stated) | ? | 7.94µM*
COC1=C[C@H](C(=O)NC2CCN(Cc3ccccc3)CC2)[C@H](C)[C@@H](c2ccccc2)CC1=O | 17.6%[8.59 µM] | 8.6%[8.59 µM]
CCOC(=O)CN1C(=O)NC(c2cccc(F)c2)C(C(C)=O)=C1C (configuration not stated) | 4.5%[8.59 µM] | 12.7%[8.59 µM]
CN1CC[C@@H]2CN3CCc4cccc(c43)[C@H]2C1 | -5.9% | ?
O=C1Nc2ccccc2[C@@]12O[C@H](COc1ccccc1)CC1=C2CCC1 | 12.2%[8.59 µM] | 9.8%[8.59 µM]
COC(=O)C1=C(C(=O)OC)[C@@H]2N(C)c3ccccc3[C@@]23C[C@@H](C(=O)OC)N(C(=O)NCCBr)C3=N1 | -1.3%[8.59 µM] | ?
C[C@]12CCC3C(CC[C@]4(O)CC(O)CC[C@@]34C=O)[C@]1(O)CCC2C1=CC(=O)OC1 (some centres not stated) | 11.2µM* | 10µM*
CCN(CC)CCCCNc1ncc2cc(-c3cc(OC)cc(OC)c3)c(NC(=O)NC(C)(C)C)nc2n1 | 12.6µM* | 1.12µM*
COC(=O)c1ccc(CN2C(=O)[C@]3(O[C@H](C)CC4=CCCC43)c3c(Br)cccc32)cc1 (some centres not stated) | -5.7%[8.59 µM] | 5.0%[8.59 µM]
c1ccc(-c2[nH]ncc2-c2ccnc(-c3ccc(OCCN4CCOCC4)cc3)c2)nc1 | -14.4% | -19.1%
COc1ccc2c(c1)c(CC(=O)OCC(=O)O)c(C)n2C(=O)c1ccc(Cl)cc1 | -3.3% | 21.9%
COCCN1C(=O)NC(c2ccccc2)C(C(=O)OC)=C1C (configuration not stated) | -4.2%[8.59 µM] | 8.2%[8.59 µM]
COC(=O)c1cn([C@@H]2C[C@@H](C(=O)N3CCCCCC3)N(Cc3cc4ccccc4s3)C2)nn1 | -9.4% | 5.6%
COc1ccc(NC(=O)c2cc(OCCCN(C)C)nn2Cc2ccccc2)cc1 | ? | 8.91µM*
SMILES | Lassa entry | Marburg entry
C[C@@H]1CN(CCCn2c3ccccc3c3ccccc32)C[C@H](C)N1 | 17.8µM* | 7.94µM*
CC(C)COCC(CN(Cc1ccccc1)c1ccccc1)N1CCCC1 (configuration not stated) | 14.1µM*! | 6.31µM*
CC1=CC2C(=O)c3cccc(O)c3C(=O)C2C(O)=C1 (configuration not stated) | -5.0% | 10.8%
Nc1nonc1-c1nc2cnccc2n1C1CCCCC1 | 41.7% | ?
C[C@H]1[C@@H](c2ccccc2)Oc2c(Cl)cccc2S(=O)(=O)N1Cc1cccc(Cl)c1 | -28.2% | ?
COc1ccc2c3c([nH]c2c1)[C@@H]1C[C@@H]2[C@@H](C[C@H](O)[C@H](OC)[C@H]2C(=O)O)CN1CC3 | -12.9%[17.8 µM] | -10.1%[17.8 µM]
OC[C@H]1O[C@H](c2ccccc2)C=C[C@H]1O | -16.1%[8.59 µM] | -7.8%[8.59 µM]
C=CC1(O)C(OC)=CC2C(=O)C1C(c1ccccc1)C2C (configuration not stated) | / | 14.1%[8.59 µM]
O=C(OCc1cn([C@@H]2CN(C(=O)C3CCCCC3)[C@@H](c3ccccc3)C[C@@H]2O)nn1)c1ccccc1 | 11.0% | ?
C[C@H]1[C@@H](c2ccccc2)Oc2c(Cl)cccc2S(=O)(=O)N1Cc1ccc(F)cc1 | 13.6% | ?
C/C=C1\NC(=O)[C@H]2CSSCC/C=C/[C@H](CC(=O)N[C@H](C(C)C)C(=O)N2)OC(=O)C(C(C)C)NC1=O (some centres not stated) | 3.16µM* | 1.12µM*
Nc1c(S(=O)(=O)O)cc(Nc2cccc3ccccc23)c2c1C(=O)c1ccccc1C2=O | -15.2% | 4.6%
O=C(Nc1n[nH]c2nc(-c3ccco3)ccc12)C1CC1 | / | -14.3%
FC(F)(F)c1cccc(Nc2nccc(-c3cnn4nc(-c5ccccc5)ccc34)n2)c1 | / | 19.9µM*
